# About 31,000 (8.9%) of roughly 350,000 compounds were called active. A call without a number means that no potency is given here. Inconclusive results (about 15%) are left out. This is one part of a sample in which actives are shown more often than they occur. Calls come from the whole dose curve; as a rule, active = well fitted inhibition curve with a large enough effect; inconclusive = small, poorly fitted or top-dose-only effect; inactive = no such curve, though single readings can be large or run the other way.
# Molecular target: Histone-lysine N-methyltransferase EHMT2 (Homo sapiens) (UniProt Q96KQ7)
# Experiment: qHTS Assay for Inhibitors of Histone Lysine Methyltransferase G9a; note: nearly all actives have a fitted effect of over 75% in size
# Conditions: G9a H3K9 monomethylation, AlphaScreen, 2 h; series mostly up to 59 µM
# Procedure, shortened: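 AlphaScreen read-out: biotin-H3K9 peptide (500 nM) methylation by 20 nM enzyme with 20 uM SAM, 2 h at room temperature after 15 min compound preincubation; anti-monomethyl H3K9 antibody plus donor/acceptor beads, 10 min dark.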
# Potency is the fitted concentration of half-maximal effect.
# Histone-lysine N-methyltransferase EHMT2 (Homo sapiens), sequence (Q96KQ7 913-1193 limits assumed): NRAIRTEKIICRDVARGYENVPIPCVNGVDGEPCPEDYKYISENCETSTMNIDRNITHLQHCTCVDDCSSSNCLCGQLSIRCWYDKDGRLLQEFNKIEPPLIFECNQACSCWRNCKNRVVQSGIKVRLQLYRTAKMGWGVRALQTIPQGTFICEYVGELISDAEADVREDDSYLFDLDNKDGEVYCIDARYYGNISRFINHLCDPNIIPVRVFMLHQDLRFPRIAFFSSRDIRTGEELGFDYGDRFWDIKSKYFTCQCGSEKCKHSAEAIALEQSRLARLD
SMILES,Potency,"activity, negative = inhibition"
CCCCOc1ccc(NC(=O)c2cc3c(n(-c4ccc(Cl)cc4)c2=O)CCCC3=O)cc1,inactive,
CN(C)S(=O)(=O)c1cccc(NC(=S)N/N=C/C(=O)c2ccccc2)c1,inactive,
CC(=O)c1c(C)[nH]c(C(=O)N2CCN(S(=O)(=O)c3ccc(F)c(F)c3)CC2)c1C,inactive,
Cc1ccc(S(=O)(=O)N2CCC(C(=O)Nc3cc(C)ccc3C)CC2)cc1,inactive,
CC1(C)CC(=O)c2cnc3nc4ccccc4n3c2C1,17.8 µM (active),
Cn1c(C(=O)N2CCC(C(=O)N3CCN(c4ccccc4)CC3)CC2)cc2sccc21,inactive,
Cc1occc1C(=O)Nc1nnc(-c2ccncc2)s1,,-37.1% [at 12.7 µM] (inactive)
COc1ccc(C2(C)NC(=O)N(CC(=O)c3ccc4c(c3)OCO4)C2=O)cc1 (stereo not drawn),inactive,
CN(CC1CCCO1)S(=O)(=O)c1ccc(C(=O)Nc2ccc([N+](=O)[O-])cc2)cc1 (stereo not drawn),inactive,
COCc1ccc(C(=O)N2CCc3c([nH]c4ccccc34)C2c2ccccn2)s1 (stereo not drawn),31.6 µM (active),
COc1ccccc1CNC(=O)c1ccccc1NC(=O)c1nsc2ccccc12,inactive,
CC(=O)Nc1cccc(-c2csc(Nc3cccc(C)n3)n2)c1,,-3.54% [at 0.0925 µM] (inactive)
COCCNc1cc(NCCOC)c([N+](=O)[O-])cc1[N+](=O)[O-],inactive,
O=C(Nc1cccc(Br)c1)c1ccc2snnc2c1,inactive,
CC(C)(C)OC(=O)N/N=C/c1cn(-c2ccccc2)nc1-c1cccnc1,inactive,
NC(=O)NCCCC(=O)O,,-0.244% [at 12.7 µM] (inactive)
O=C(N[C@@H](Cc1ccccc1)C(=O)OCc1ccccc1)c1nc[nH]c1C(=O)N[C@@H](Cc1ccccc1)C(=O)OCc1ccccc1,,2.69% [at 102 µM] (inactive)
CCOC(=O)N1CCN(CC(=O)Nc2cc(C)nn2-c2nc3ccccc3s2)CC1,inactive,
CCOC(=O)C1CCN(Cc2ccc(-c3ccccc3)cc2)CC1,28.2 µM (active),
Cc1cc(NS(=O)(=O)c2ccc(NC(=O)c3cccnc3)cc2)nc(C)n1,inactive,
CC(=O)c1ccc(Oc2cc(C)nc(-n3nc(C)cc3C)n2)cc1,inactive,
O=C(c1ccc(F)c(S(=O)(=O)N2CCOCC2)c1)N(CCc1ccccc1)Cc1ccccc1,,-4.88% [at 102 µM] (inactive)
Cc1csc(NC(=O)c2ccc(-c3ccc(Cl)cc3Cl)o2)n1,inactive,
COc1ccc(C2CC(=O)N(Cc3ccccc3C)c3c2c(C)nn3-c2nc(C)cc(C)n2)c(OC)c1 (stereo not drawn),inactive,
O=C(Nc1ccccc1)N1CCN(C2c3ccccc3-c3ccccc32)CC1,inactive,
CCOC(=O)C(Cc1ccccc1)NC(=O)CCc1c(C)nc2c(c(C)nn2-c2ccc(C)c(C)c2)c1C (stereo not drawn),inactive,
NC(N)=N/N=C/c1ccc(OCc2ccc(Cl)cc2Cl)cc1,50.1 µM (active),
Cc1ccc(S(=O)(=O)N2CC(O)C[C@H]2C(=O)OCC(=O)Nc2ccc(N3CCOCC3)cc2)cc1C (stereo partly drawn),50.1 µM (active),

# From PubChem BioAssay AID504332 (National Center for Advancing Translational Sciences (NCATS), 2011)
